Assay results taken from PubChem BioAssay AID1159580 (chemical genetic matrix, 2015).
“And” between values parts separate entries of the source, which are not always exact repeats. Equal entries are not always repeated. Screen size: about 5,500 compounds; about 2,000 (36%) were called active. Not shown: some 18% with an inconclusive outcome. Cut-off read from the data, not from the text of the source: active = normalized growth mostly below about 0.91 (no sharp cut-off); inconclusive = no clear call, values can overlap the other calls; inactive = mostly above about 0.92. The list shows a part of the results.

Experiment: chemical genetic growth profiling, strain panel (AID 1159580);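 note: tested at 20 µM; growth read once vehicle control cultures reached saturation at 30 °C; 1 = growth at the plate median or of vehicle wells; lower values mean less growth of the strain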
Details: S. cerevisiae deletion strains, growth OD

Measured: normalized growth

C=Cc1c2[nH]c(c1C)C=c1[nH]c(c(C)c1C=C)=CC1N=C(C=c3[nH]c(c(C)c3CCC(=O)O)=C2)C(CCC(=O)O)=C1C (configuration not stated)
inactive: locus YAL013W, strain DEP1, hits give low values 0.975 | locus YAL021C, strain ccr4, hits give low values 0.954 | locus YAL026C, strain drs2, hits give low values 1.02 | locus YAL030W, strain snc1, hits give low values 1.03 | locus YBL061C, strain skt5, hits give low values 1.02 | locus YBR009C, strain hhf1, hits give low values 1.02 | locus YBR021W, strain FUR4, hits give low values 1.01 | locus YBR023C, strain chs3, hits give low values 1.01 | locus YBR171W, strain sec66, hits give low values 1.08 | locus YBR229C, strain ROT2, hits give low values 0.961 | locus YBR231C, strain swc5, hits give low values 1.02 | locus YBR279W, strain paf1, hits give low values 1.01 | locus YCL011C, strain gbp2, hits give low values 1.05 | locus YCL016C, strain dcc1, hits give low values 1 | locus YCL029C, strain bik1, hits give low values 0.979 | locus YCL061C, strain MRC1, hits give low values 1.03 | locus YCL069W, strain vba3, hits give low values 1.02 | locus YCR088W, strain abp1, hits give low values 1.04 | locus YDL005C, strain med2, hits give low values 1.01 | locus YDL035C, strain GPR1, hits give low values 0.975 | locus YDL040C, strain nat1, hits give low values 0.993 | locus YDL074C, strain BRE1, hits give low values 0.988 | locus YDL101C, strain DUN1, hits give low values 0.981 | locus YDL134C, strain PPH21, hits give low values 0.988 | locus YDL185W, strain tfp1, hits give low values 0.983 | locus YDL192W, strain arf1, hits give low values 0.976 | locus YDR001C, strain nth1, hits give low values 1.03 | locus YDR069C, strain doa4, hits give low values 1.06 | locus YDR101C, strain arx1, hits give low values 0.987 | locus YDR137W, strain rgp1, hits give low values 1 | locus YDR150W, strain NUM1, hits give low values 0.973 | locus YDR159W, strain sac3, hits give low values 1.03 | locus YDR162C, strain NBP2, hits give low values 0.96 | locus YDR195W, strain ref2 1.03 | locus YDR297W, strain sur2, hits give low values 1.01 | locus YDR318W, strain mcm21, hits give low values 0.989 | locus YDR334W, strain swr1, hits give low values 1.04 | locus YDR335W, strain msn5, hits give low values 1.01 | locus YDR388W, hits give low values 0.999 | locus YDR392W, strain spt3, hits give low values 0.909 | locus YDR502C, strain sam2, hits give low values 0.952 | locus YEL003W, strain gim4, hits give low values 1.05 | locus YEL037C, strain rad23, hits give low values 1.02 | locus YEL061C, strain CIN8 (second series), hits give low values 1.02 | locus YEL061C, strain CIN8, hits give low values 0.986 | locus YER015W, strain faa2, hits give low values 1.04 | locus YER016W, strain bim1, hits give low values 1.02 | locus YER110C, hits give low values 0.972 | locus YER111C, strain swi4, hits give low values 1.03 | locus YER155C, strain BEM2 (second series), hits give low values 1.07 | locus YER155C, strain BEM2, hits give low values 1 | locus YER167W, strain BCK2, hits give low values 0.982 | locus YFR010W, strain ubp6, hits give low values 1.04 | locus YGL078C, strain dbp3, hits give low values 1.02 | locus YGL086W, strain mad1, hits give low values 0.938 | locus YGL167C, strain pmr1, hits give low values 1.02 | locus YGL173C, strain kem1, hits give low values 1.02 | locus YGL227W, strain vid30, hits give low values 1.05 | locus YGL240W, strain doc1, hits give low values 0.977 | locus YGL248W, strain PDE1, hits give low values 0.995 | locus YGL253W, strain hxk2, hits give low values 0.988 | locus YGR078C, strain PAC10, hits give low values 0.994 | locus YGR135W, strain pre9, hits give low values 0.961 | locus YGR229C, strain SMI1, hits give low values 0.923 | locus YGR252W, strain gcn5, hits give low values 1.05 | locus YHR013C, strain ard1, hits give low values 0.975 | locus YHR027C, strain rpn1, hits give low values 1.06 | locus YHR030C, strain SLT2, hits give low values 1 and 1.03 | locus YHR079C, strain IRE1 (second series), hits give low values 0.99 | locus YHR079C, strain IRE1, hits give low values 1.07 | locus YHR094C, strain hxt1, hits give low values 0.996 | locus YHR129C, strain ARP1, hits give low values 0.995 | locus YHR142W, strain chs7, hits give low values 0.975 | locus YHR200W, strain rpn10, hits give low values 0.97 | locus YIL066C, strain RNR3, hits give low values 0.982 | locus YIL073C, strain SPO22, hits give low values 1.01 | locus YIL125W, strain kgd1, hits give low values 1.02 | locus YIR030C, strain dcg1, hits give low values 0.986 | locus YJL092W, strain hpr5, hits give low values 1.02 | locus YJL095W, strain BCK1 (second series), hits give low values 1.02 | locus YJL095W, strain BCK1, hits give low values 1.02 and 1.01 | locus YJL115W, strain asf1, hits give low values 1.02 | locus YJL129C, strain trk1, hits give low values 1.04 | locus YJL134W, strain LCB3, hits give low values 0.988 | locus YJL154C, strain vps35, hits give low values 1.02 | locus YJL164C, strain tpk1, hits give low values 0.968 | locus YJL166W, strain qcr8, hits give low values 0.945 | locus YJL168C, strain set2, hits give low values 0.996 | locus YJL187C, strain SWE1 (second series), hits give low values 1 | locus YJL187C, strain SWE1, hits give low values 1 | locus YJR043C, strain POL32, hits give low values 0.962 | locus YJR066W, strain TOR1, hits give low values 0.995
